Source: ChEMBL document CHEMBL4513216, “Probing the Open Global Health Chemical Diversity Library for Multistage-Active Starting Points for Next-Generation Antimalarials” (ACS Infect Dis, 2020)
Out of some 69,000 compounds screened, about 8,600 (12%) showed an effect of 50% or more. Many of the other results were omitted from the sample, so strong results are more common in it than they were.

The molecules below were run on Plasmodium berghei (assay: Screen against P. berghei liver stage (PbLuc), transformed with Luciferase, at 10uM). Settings: tested at 10 uM.
Format: functional, HepG2

Structure (SMILES) | INHIBITION [%]
COC(=O)C(c1ccccc1)N(C)C(=O)c1ccnc(C)n1 (configuration not stated) | 23.7
Cc1nn(C)cc1-c1cc(C(F)(F)F)nc(NC2CCN(C)CC2)n1 | 40.5
CCS(=O)(=O)N1CCCC(c2ccnc(N(C)C)c2)C1 (configuration not stated) | 0.301
O=C(COCc1ccccc1)N1CCCn2cncc2C1 | 14.5
CSc1nccc(N2CCC(NCCN3CCOCC3)CC2)n1 | 53.6
Cc1ccc(-n2c(SCC(=O)O)nnc2-c2ccccc2)cc1 | -12.9
CC(=O)c1nn(-c2ccccc2)c(C)c1C(C)=O | 10.6
Cc1nc(CN(C)CC2CCCN2c2cccnn2)nc2ccccc12 (configuration not stated) | 60.9
CCn1ncc2c1CN(C(=O)c1cc(C)oc1C)CC2COC (configuration not stated) | -12.1
Fc1ccccc1CN1C[C@@H]2CN(Cc3cccnc3)CCO[C@@H]2C1 | 27.5
O=C1CCCN1Cc1ncn2c1CN(C(=O)Cc1cccs1)CCC2 | 32.2
CCCn1nccc1C(=O)Nc1nc(C)c(C)s1 | -9.44
CC(C)(C)c1n[nH]c(C2CN(C(=O)c3cc(C4CC4)[nH]n3)CCO2)n1 (configuration not stated) | -21.2
Cc1cc(NC(=O)CN2CCc3cnc(C(C)C)nc3C2)on1 | -0.113
Fc1ccc(OCCCNC2=NCCCN2)cc1 | 35.4
O=C(NCCCn1ccnc1)N1CCCC1c1ccsc1 (configuration not stated) | 28.4
COCC(=O)N1CCC2(CCCN(Cc3ccc(Cl)cc3)CC2)CC1 | 17.6
CC(C)c1ccc(NC2CCCN(Cc3ccncc3)C2)cc1 (configuration not stated) | 70.3
O=C(NCCc1csc(-c2ccncc2)n1)C1CC(=O)N(C2CC2)C1 (configuration not stated) | 2.66
CSCCC(NC(=O)c1ccc2ccccc2n1)C(=O)N(C)C (configuration not stated) | 60.8
CCc1nc(CN2CCCC(NCc3cnc(C)s3)C2)no1 (configuration not stated) | 15.3
Cc1nc(C)n(CC2CN(Cc3ccccc3C#N)CCO2)n1 (configuration not stated) | 5.9

Structure (SMILES) | INHIBITION [%]
CCc1nsc(N2CCN(CC(=O)NCc3cccnc3)CC2)n1 | 78.1
O=C(Cn1c(C(F)F)cc2cccnc21)NC1CCCC1 | 22
Cc1noc(C2CCCN(C(=O)c3scnc3Cl)C2)n1 (configuration not stated) | 74.2
COc1ncc(C(F)(F)F)c(C(=O)O)c1Cl | 24.2
C[C@@]1(O)CCN(Cc2cc[nH]n2)C[C@H]1Oc1cccc(F)c1 | 66.4
O=C(c1ccc(Cl)cc1)N1CCCn2nnc(Cn3cccn3)c2C1 | 10.8
OCC1CCCCN1CCCNCc1cc(O)c2cc(F)ccc2n1 (configuration not stated) | 25.7
Cc1cccc(CN2CC[C@@H]3[C@@H]2CCN3C(=O)Cc2cccs2)n1 | 42.1
O=C(c1ccnnc1)N1C[C@@H](OCc2cccnc2)[C@H]2OCCC[C@H]21 | 37.1
CNC(=O)[C@@H]1[C@H]2CN(Cc3ccccn3)CCN2C[C@H]1c1ccccc1 | 8.61
O=C(c1cscn1)N1CCc2c(COCC3CC3)cncc2C1 | 58.4
Cc1nccn1CCC1CCCCN1Cc1ccc2c(c1)OCCO2 (configuration not stated) | 51.3
Cc1ccoc1C(=O)NC1CCN(Cc2ccccc2C#N)CC1 | -9.37
COc1cc(N2C[C@H]3CCC[C@@H](CN(C)C4CC4)[C@H]3C2)ncn1 | 20.6
COCCc1ncc(CN2CCCC(C(=O)c3ccccc3)C2)cn1 (configuration not stated) | 36.8
OCc1cc2ccccc2nc1NC1CC=CC1 | 62.8
CN(C)c1ncc(I)c(C2CCCN2S(C)(=O)=O)n1 (configuration not stated) | 7.19
CCN1CCC(CNCc2cc(OC)ccc2OC)C1 (configuration not stated) | 10.1
Cc1noc(C)c1CN1C[C@@H](OCC(=O)N(C)C)[C@H]2OCCC[C@H]21 | 74.8
CCNc1ccnc(NC2CCN(CC(N)=O)CC2)n1 | -9.92
c1nc2c(c(-c3ccsc3)n1)CCN(Cc1ccoc1)CC2 | 20.1
CCN(CC)Cc1cc(C(=O)N2CC(C)(C)[C@@](C)(O)C2)c(C)o1 | 35.7

Structure (SMILES) | INHIBITION [%]
CC1(C)CNC(=O)c2nc(CCN3CCCCC3CO)[nH]c2C1 (configuration not stated) | 24.4
O=C1NCC[C@]12CN(CC1CCOCC1)C[C@H]2c1ccccc1 | 29.5
O=C(Nc1ccccn1)C1CC(=O)N(Cc2ccccn2)C1 (configuration not stated) | -87.6
CN(C)Cc1nc(C(C)(C)NC(=O)c2ccnn2C)no1 | 57.6
O=C(CCc1ccccc1F)N1CCCC(OCc2cccnc2)C1 (configuration not stated) | 48.8
CCN1CC2(CC1=O)CN(C(=O)c1ccoc1)CCN(C(=O)N(C)C)C2 (configuration not stated) | 20.9
COc1cc(C)c(CN2CCc3nc4ccsc4c(=O)n3CC2)cc1C | 89.3
c1ccc(-n2ccc(CN3CCCC(Cn4cncn4)C3)n2)cc1 (configuration not stated) | 15.3
Cc1nn(C)c(N(C)C)c1CNCc1cccc(Cn2cncn2)c1 | -17.6
CCC(C)[C@H](N)c1nnc(SCC(=O)Nc2ccc(Br)cc2)o1 (some centres not stated) | 41.1
CCS(=O)(=O)N1CCc2nc(N3CCCC3)nc(N(C)C)c2CC1 | 23.1
O=C(C1CCOCC1)N1C[C@@H]2[C@@H](C1)OCC(=O)N2Cc1ccncc1 | -46.5
COc1ccc(C(=O)NC2CCN(c3ncccn3)CC2)cc1F | 46.1
CNC(=O)c1cn[nH]c1C1CCN(Cc2cccc(C)c2OC)C1 (configuration not stated) | 6.32
O=C(Nc1nc2c(s1)CN(S(=O)(=O)C1CC1)CC2)c1ccc(=O)[nH]c1 | 31.9
COc1ccc(-n2cc3nc(N4CCCC4)[nH]cc-3c2=O)cc1Cl | 30.8
Cc1csc(CN2C[C@H](NC(=O)C3CCOCC3)[C@@H](C(C)C)C2)n1 | 42.5
O=C(O)c1cnc(N2CCC(c3nccn3CC3CC3)CC2)c(Cl)c1 | 25.9
Cc1ccc(CN2CCCC3(CCCN3S(C)(=O)=O)C2)s1 (configuration not stated) | 63.8
CCc1ncc(C(=O)NCCNc2ncnc3sccc23)s1 | 96
CC[C@@H]1N(Cc2ccsc2)CCC[C@]12CCC(=O)N2C | 23.2
COCCN(C)C[C@@H]1CN(Cc2ccnc3ccccc23)C[C@@H]1CO | 17.5

Structure (SMILES) | INHIBITION [%]
CC(=O)N1CCC(c2nccnc2Oc2ccccc2)CC1 | 39.2
CCN1CCOC(CNCc2cnc(C(C)(C)C)s2)C1 (configuration not stated) | 46.5
COc1ccc(C2=CCN(C(=O)C3CCS(=O)(=O)C3)CC2)cc1 (configuration not stated) | 59.4
CNC(=O)c1cnc(C=Cc2ccc(O)c(OC)c2)s1 | -84.4
O=C(NC[C@H]1OC[C@@H](NCc2ccccc2F)[C@@H]1O)Nc1ccccc1 | -13.4
CC(=O)N1CC(c2ccnc(Nc3nccs3)n2)C1 | 12.6
c1nc2c(c(C3CC3)n1)CCN(Cc1ccc3c(c1)OCO3)CC2 | 21.8
CCN1CCn2c(C)cnc2C12CCN(C(=O)NC)CC2 | 6.27
CC(c1nccs1)N(C)S(=O)(=O)NCc1ccccc1 (configuration not stated) | -1.6
Cc1ccc(CN2CC3(CCN(C(=O)c4cscn4)C3)C2)o1 | 54.7
COCC1CN(CCc2ccc(OC)c(OC)c2)Cc2c1cnn2C (configuration not stated) | 53.9
CS(=O)(=O)N1CCCC12CCN(Cc1nccs1)C2 (configuration not stated) | -0.804
Cc1ccccc1CC1(C(=O)O)CCCN(c2ncccn2)C1 (configuration not stated) | 8.64
CCn1ncc2c1CCCC2NCc1ccc2c(c1)OCCO2 (configuration not stated) | 1.51
O=C(Cc1csc(-c2ccsc2)n1)N1CCN(c2cnccn2)CC1 | -40.2
Cn1cc(C2COC3(CCN(C(=O)c4cnccn4)CC3)C2)cn1 (configuration not stated) | 39.2
Cc1cc(C)n(CC(=O)N2CCCCC2CCN2CCCC2=O)c(=O)n1 (configuration not stated) | 44.2
Cc1nc(C)c(C(=O)NCCNC(=O)Cc2ccc(F)cc2)s1 | -29.9
Cn1ccc2ccnc(CC3CN(C(=O)c4cscn4)C3)c21 | 3.91
Cc1noc([C@@H]2C[C@H]3OCC[C@H]3N(S(=O)(=O)c3cccnc3)C2)n1 | 30.1
COc1ccccc1CN1C[C@@H]2CN(Cc3cccnc3)CCO[C@@H]2C1 | 20.1
CC(=O)NC1CCN(c2nc(N(C)C)nc3c2CCCC3)CC1 | 46.6

Structure (SMILES) | INHIBITION [%]
CC(C)c1nnc(CN2CCCC(c3cc(C(N)=O)[nH]n3)C2)o1 (configuration not stated) | 33.7
Cc1csc(N2CCN(Cc3cnc(C)s3)CC2C)n1 (configuration not stated) | 21.6
Cc1noc([C@@H]2CC[C@@H]3[C@@H](CCN3S(=O)(=O)c3cccnc3)O2)n1 | -2.53
Cc1noc(C2CCCN(Cn3cc(Br)cn3)C2)n1 (configuration not stated) | -12.2
O=C(c1cccc(N2CCCC2=O)c1)N1CCCC(n2cccn2)C1 (configuration not stated) | -21.35
CC(C)Cc1cc(C(=O)O)nc2[nH]c(=O)[nH]c(=O)c12 | 41.2
O=C(CCCN1CCCCC1)N[C@H](C(=O)O)c1cccc(F)c1F | 34.5
N#CCCN(Cc1cccnc1)C(=O)c1cc(Cl)c[nH]1 | 30.3
CCCNC(=O)c1cc(C(C)C)nc(N2CCCCC2)n1 | 44.9
Cc1nnsc1CN(C)C(=O)CN1CC2(CCNCC2)OC1=O | 51.8
Cc1c(C(C)NC2CSCCSC2)cnn1-c1ccc(F)cc1F (configuration not stated) | 43.7
CC(C)Oc1ncccc1CNC(=O)c1cc(C2CC2)on1 | 11.9
O=C(c1noc2c1CCCC2)N1CCCC(c2nccs2)C1 (configuration not stated) | 13.7
CO[C@H]1CN(C(=O)OC(C)(C)C)CC1NCc1ccco1 (some centres not stated) | 74
CC(C)CNC(=O)[C@H]1C[C@H]2CN(C(=O)NCC3CCCCC3)C[C@@H]1O2 | -41.9
CN(Cc1ccco1)C[C@H]1OC[C@@H]2CCN(Cc3ccsc3)C[C@@H]21 | 62.4
Cc1nnc2ccc(OCCNS(C)(=O)=O)nn12 | 5.91
O=C(CC1CC1)N1CCC2(CC1)CN(c1ncc(F)cn1)CCO2 | 35.7
Cc1nc(CN2C[C@@H]3CCCO[C@@H]3[C@H](NC(=O)CC3CC3)C2)cs1 | 47.9
